# Source: PubChem BioAssay
# Active and inactive are the calls of the source.
# How the values were obtained:
# [1] = optical density shifts of acrAB sulA E. coli – strain DRC41, OD650, 48 h, E. coli filamentation inducer project, primary screen (AID 1152); settings: higher = more signal, called active from +8 up or from −8 down;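 note: E. coli MC1000 strain DRC41 lacking acrAB efflux pump and sulA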
# [2] = probe aLefty1 binding on compound microarray – biochemical, small-molecule microarray, 635/667 nm fluorescence, primary screen (AID 1153); settings: higher = more signal;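 note: score merges spot fluorescence with signal-to-noise ratio from the scanned slide images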
# [3] = plasmodial surface anion channel blockers, osmotic lysis – cell-based, P. falciparum Indochina, OD700, 1 h, primary screen (AID 1154); settings: P. falciparum Indochina infected RBC osmotic lysis, higher = more signal, called active from +8 up or from −8 down
# [4] = plasmodial surface anion channel blockers, osmotic lysis – cell-based, P. falciparum Indochina, OD700, 2 h, primary screen (AID 1155);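 note: lysis reports solute entry through the parasite surface anion channel PSAC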; settings: P. falciparum Indochina infected erythrocytes, higher = more signal, called active from +8 up or from −8 down
# [5] = changes in parasitized red cell lysis, either direction – P. falciparum Indochina, OD700, 3 h, PSAC antagonist project, primary screen (AID 1156); settings: P. falciparum-infected erythrocytes, osmotic lysis, higher = more signal, called active from +8 up or from −8 down
# [6] = plasmodial surface anion channel blockers, osmotic lysis – cell-based, P. falciparum Indochina, OD700, 18 h, primary screen (AID 1157); settings: P. falciparum Indochina infected erythrocytes, osmotic lysis OD700, 18 h; higher = more signal, called active from +8 up or from −8 down
# [7] = S6 kinase pathway phospho-S6 level changes – cell-based, A549, cytoblot, luminescence, serum-stimulated, primary screen (AID 1158); settings: 5 h, higher = more signal;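 note: serum-stimulated A549 lung adenocarcinoma cells; signal is phosphorylated S6 detected by cytoblot immunostaining with HRP secondary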
# [8] = biological target: NADPH oxidase 2 (Homo sapiens) (UniProt P04839); assay: compounds shifting NOX2 Amplex Red fluorescence – cell-based, HEK293-NOX2, PMA-stimulated, NOX inhibitor project, primary screen (AID 1159); settings: 45 min, higher = more signal, called active from +8 up or from −8 down; note: test concentration not given here
# Sequence of NADPH oxidase 2 (Homo sapiens) (P04839 whole entry, looked up): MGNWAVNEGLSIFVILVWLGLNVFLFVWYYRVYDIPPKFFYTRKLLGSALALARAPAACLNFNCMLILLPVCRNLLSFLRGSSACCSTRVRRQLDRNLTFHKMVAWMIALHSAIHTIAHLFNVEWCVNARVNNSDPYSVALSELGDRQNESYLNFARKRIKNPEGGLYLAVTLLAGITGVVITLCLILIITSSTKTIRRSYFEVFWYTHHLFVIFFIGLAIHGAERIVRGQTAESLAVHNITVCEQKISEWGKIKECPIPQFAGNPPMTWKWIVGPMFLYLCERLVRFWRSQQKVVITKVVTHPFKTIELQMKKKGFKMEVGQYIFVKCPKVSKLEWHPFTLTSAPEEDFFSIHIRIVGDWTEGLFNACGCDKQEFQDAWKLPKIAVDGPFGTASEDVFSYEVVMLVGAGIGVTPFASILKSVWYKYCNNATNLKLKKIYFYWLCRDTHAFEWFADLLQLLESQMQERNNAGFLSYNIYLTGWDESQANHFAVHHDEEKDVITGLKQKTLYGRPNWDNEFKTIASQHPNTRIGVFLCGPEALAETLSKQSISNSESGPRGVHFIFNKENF
# [9] = biological target: NADPH oxidase 4 (Homo sapiens) (UniProt Q9NPH5); assay: compounds shifting NOX4 Amplex Red fluorescence – cell-based, HEK293-NOX4, tetracycline-induced, NOX inhibitor project, primary screen (AID 1160); settings: HEK293-NOX4, Amplex Red H2O2 fluorescence, 45 min; higher = more signal, called active from +8 up or from −8 down
# Sequence of NADPH oxidase 4 (Homo sapiens) (Q9NPH5 whole entry, looked up): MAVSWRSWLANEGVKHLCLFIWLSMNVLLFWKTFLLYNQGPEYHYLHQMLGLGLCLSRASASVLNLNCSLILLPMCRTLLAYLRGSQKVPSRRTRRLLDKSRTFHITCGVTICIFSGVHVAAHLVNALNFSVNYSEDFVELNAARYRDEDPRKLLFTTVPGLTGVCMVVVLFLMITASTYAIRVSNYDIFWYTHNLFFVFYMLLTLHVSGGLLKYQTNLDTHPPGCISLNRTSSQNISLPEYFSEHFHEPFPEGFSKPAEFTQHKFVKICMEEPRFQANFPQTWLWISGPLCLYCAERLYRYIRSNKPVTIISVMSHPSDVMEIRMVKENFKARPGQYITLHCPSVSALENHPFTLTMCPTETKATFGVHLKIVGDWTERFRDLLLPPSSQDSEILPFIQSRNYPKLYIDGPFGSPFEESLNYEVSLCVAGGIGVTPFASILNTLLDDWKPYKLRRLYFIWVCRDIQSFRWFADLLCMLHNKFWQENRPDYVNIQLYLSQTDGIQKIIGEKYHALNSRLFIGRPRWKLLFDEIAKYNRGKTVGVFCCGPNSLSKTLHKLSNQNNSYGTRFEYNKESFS
# [10] = biological target: NADPH oxidase 5 (Homo sapiens) (UniProt Q96PH1); assay: compounds shifting NOX5 Amplex Red fluorescence – cell-based, HEK293-NOX5, NOX inhibitor project, primary screen (AID 1161); settings: HEK293-NOX5, ionomycin, 45 min, higher = more signal
# Sequence of NADPH oxidase 5 (Homo sapiens) (Q96PH1 whole entry, looked up): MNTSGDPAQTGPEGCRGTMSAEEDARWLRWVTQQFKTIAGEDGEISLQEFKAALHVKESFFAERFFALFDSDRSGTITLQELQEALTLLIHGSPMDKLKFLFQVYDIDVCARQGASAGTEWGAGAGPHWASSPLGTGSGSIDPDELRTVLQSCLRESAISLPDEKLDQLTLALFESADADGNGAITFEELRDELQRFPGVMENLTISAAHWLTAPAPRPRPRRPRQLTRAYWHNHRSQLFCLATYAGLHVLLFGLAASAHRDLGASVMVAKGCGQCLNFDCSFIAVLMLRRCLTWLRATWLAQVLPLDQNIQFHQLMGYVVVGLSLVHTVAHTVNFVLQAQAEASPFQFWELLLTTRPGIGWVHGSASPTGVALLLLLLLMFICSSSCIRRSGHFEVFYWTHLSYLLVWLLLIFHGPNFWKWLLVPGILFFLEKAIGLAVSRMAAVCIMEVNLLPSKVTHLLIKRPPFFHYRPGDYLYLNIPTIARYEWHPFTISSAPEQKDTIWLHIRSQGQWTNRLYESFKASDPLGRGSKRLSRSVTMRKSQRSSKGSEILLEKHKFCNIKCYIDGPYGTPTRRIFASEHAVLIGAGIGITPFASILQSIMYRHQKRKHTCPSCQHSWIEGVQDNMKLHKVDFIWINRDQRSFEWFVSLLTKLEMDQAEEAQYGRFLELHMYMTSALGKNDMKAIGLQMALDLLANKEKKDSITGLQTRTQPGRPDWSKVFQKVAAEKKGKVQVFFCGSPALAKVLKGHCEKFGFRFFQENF
SMILES,z-score [1],composite z-score [2],z-score [3],z-score [4],z-score [5],z-score [6],z-score [7],z-score [8],z-score [9],z-score [10]
Cc1ccc(S[C@]2(C(=O)NC3CC3)CC(=O)N(C3CCCCC3)[C@@H]2c2ccc(CO)cc2I)cc1,0.639 (inactive),0.112,6.07 (inactive),0.898 (inactive),-0.0504 (inactive),0.427 (inactive),-0.208,0.655 (inactive),-0.194 (inactive),1.38
COCCOC(=O)N1C(=O)[C@@]2(c3cc(C#Cc4ccc(OC)cc4)ccc31)[C@H](C(=O)N1CCN(c3ncccn3)CC1)[C@H]1C(=O)O[C@H](c3ccccc3)[C@H](c3ccccc3)N1[C@@H]2c1ccc(O)cc1,0.831 (inactive),0.0773,1.39 (inactive),-0.306 (inactive),-0.119 (inactive),-0.541 (inactive),1.59,0.586 (inactive),0.19 (inactive),1.98
C=CCOC(=O)[C@@H]1[C@H]2C(=O)O[C@H](c3ccccc3)[C@H](c3ccccc3)N2[C@H](c2ccc(OCCOC(=O)[C@@H]3C[C@@H]4C(=O)N[C@@H](Cc5ccccc5)C(=O)N4[C@@H]3c3cccc(OCCO)c3)cc2)[C@@]12C(=O)Nc1ccc(I)cc12,0.264 (inactive),0.706,9.36 (active),2.8 (inactive),2.09 (inactive),1.31 (inactive),-0.479,1.03 (inactive),-1.02 (inactive),0.727
COC(=O)[C@@]1(Cc2ccc(OC)cc2)[C@H]2c3cc(C(=O)N4CCCC4)n(CCc4c[nH]c5cc(F)ccc45)c3C[C@H]2CN1C(=O)c1ccccc1,-0.429 (inactive),1.27,3.07 (inactive),0.676 (inactive),0.745 (inactive),1.06 (inactive),-0.174,0.438 (inactive),0.0193 (inactive),-0.293
CCCCC=C[C@@H](NC(=O)c1ccco1)c1ccccc1,-1.24 (inactive),0.0701,1.02 (inactive),0.941 (inactive),-0.279 (inactive),0.813 (inactive),0.782,-0.226 (inactive),0.76 (inactive),1.01
O=C(CS)NCCCCCCNC(=O)[C@@H]1C[C@@H]2C(=O)N3CCC[C@H]3C(=O)N2[C@@H]1c1ccc(O)cc1,0.113 (inactive),-0.55,4.95 (inactive),0.471 (inactive),2.2 (inactive),0.252 (inactive),-0.574,0.489 (inactive),-1.38 (inactive),-0.141
CC(=O)NCCCC[C@@H]1NC(=O)[C@@H]2C[C@H](C(=O)NCCCCCCNC(=O)CS)[C@H](c3ccc(O)cc3)N2C1=O,-0.644 (inactive),0.0494,3.73 (inactive),0.2 (inactive),-1.8 (inactive),0.0805 (inactive),-0.0593,0.897 (inactive),-0.173 (inactive),-0.697
[N-]=[N+]=NCc1ccccc1C[C@]1(C(=O)O)N=C(c2ccc(OCCCO)cc2)O[C@H]1c1ccccc1,-0.0931 (inactive),0.0299,9.62 (active),0.754 (inactive),-0.468 (inactive),-0.0988 (inactive),-0.381,0.453 (inactive),1.4 (inactive),1.68
COc1ccc(C#Cc2ccc3c(c2)[C@]2(C(=O)N3)[C@H](c3ccc(O)cc3)N3[C@H](c4ccccc4)[C@H](c4ccccc4)OC(=O)[C@H]3[C@@H]2C(=O)N2CCCCCCC2)cc1,0.777 (inactive),2.53,-0.212 (inactive),-0.763 (inactive),-0.272 (inactive),-1.29 (inactive),2.87,0.723 (inactive),-0.00989 (inactive),0.855
CC(C)C[C@@H]1NC(=O)[C@H]2C[C@@H](C(=O)NCCCCCCNC(=O)CS)[C@@H](c3cccc(OCCO)c3)N2C1=O,1.03 (inactive),-0.0523,3.77 (inactive),0.194 (inactive),2.83 (inactive),-0.042 (inactive),-0.0016,1.14 (inactive),0.665 (inactive),-0.112
CCCC[C@H]1OB(O)C[C@H]2C1=C(C)C[C@H]1C(=O)N(Cc3ccccc3)C(=O)[C@H]12,1.53 (inactive),-0.147,1.27 (inactive),0.0503 (inactive),-0.348 (inactive),0.157 (inactive),0.918,0.0393 (inactive),0.765 (inactive),0.789
